Seven compounds from PubChem BioAssay (NCATS) can be followed below.

In test [1] the target is Glucocorticoid receptor (Homo sapiens) (UniProt P04150). The experiment in a line: GR-EFC Redistribution (AID 451; calls by dose curve; note: potency is the fitted concentration of half-maximal effect). The conditions noted are these: CHO-K1 GR-EFC translocation, beta-gal luminescence, 2 h. In outline:
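CHO-K1 cells stably expressing nuclear-localized β-gal enzyme acceptor and GR fused C-terminally to the enzyme donor fragment; ligand-driven nuclear translocation restores β-gal by complementation. Compounds titrated up to 46 uM final, 2 h at 37 °C; luminescence read.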

Test [2] deals with Mitogen-activated protein kinase 10 (Mus musculus) (UniProt Q61831). Description: JNK3 AlphaScreen Assay (AID 530; active = well fitted curve in either direction with a large enough effect, not every such curve was filed as active;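 note: kinase came from lysate of stimulated human HepG2 cells; signal reports phosphorylation of biotinylated GST-cJun 1-79 at Ser73 with 10 µM ATP; % is set by controls: 0 for no effect and ±100 for the full control effect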). In outline: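 JNK3 came from HepG2 lysates pre-activated with IL-1beta and TNF-alpha and phosphorylated biotinylated GST-cJun (1-79) at 10 uM ATP, pH 7.6, room temperature. Compounds were titrated. AlphaScreen signal used anti-phospho-cJun (Ser73) antibody.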
Background: In Alpha technology, singlet oxygen from a donor bead excites a nearby acceptor bead.

Test [3] concerns the target 3',5'-cyclic-AMP phosphodiesterase 4B (Homo sapiens) (UniProt Q07343). The experiment in a line: qHTS Assay for Inhibitors of PDE-IV (AID 607; active = well fitted activation curve with a large enough effect in the main read-out, with a control signal flat, not every such curve was filed as active; note: % of control where 0% means no effect). In outline: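 Live HEK293 cells with a modified cyclic nucleotide-gated (CNG) channel report intracellular cAMP via membrane-potential dye fluorescence (ex 535/em 590 nm). Endogenous PDE-IV was targeted. Compounds were tested at up to 22.9 uM final; RO 20-1724 100 uM served as control.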

Test [4] in a line: qHTS Assay for Lipid Storage Modulators (AID 1519; calls by dose curve; for activity change, negative = inhibition: % is set by controls: 0 for no effect and ±100 for the full control effect). The conditions noted are these: Drosophila S3 cells, BODIPY lipid droplet/cell ratio, laser cytometry, cells loaded with oleic acid; for activity change, negative = inhibition: at 25.7 µM (top of the series). In outline:
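Cells seeded at 5,000 per well were treated with compounds over a concentration series and loaded with oleic acid (400 uM, as added). Lipid droplet fluorescence (488 nm excitation, 500-530 nm channel) was read by laser-scanning cytometry and normalized to 20 uM Triacsin C.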

For test [5], the target named is Ubiquitin carboxyl-terminal hydrolase 1 (Homo sapiens) (UniProt O94782). The experiment in a line: Inhibitors of USP1/UAF1: Pilot qHTS (AID 504865).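 For activity change, negative = inhibition: rhodamine fluorescence freed from ubiquitin-rhodamine substrate followed over time; top concentration of the series differs between compounds; % is set by controls: 0 for no effect and ±100 for the full control effect.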 Note: nearly all actives have a fitted effect of over 35% in size. Note: potency is the fitted concentration of half-maximal effect. In outline: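 1nM USP1/UAF1 + cpd, 15 min RT; start w/ Ub-Rho 150nM final; kinetic FL 480/540 nm, 6 reads q60 s. Buffer 50mM HEPES pH 7.8, 0.5mM EDTA, 1mM TCEP, 0.01% Tween-20, 0.1 mg/ml BSA.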
Chain of Ubiquitin carboxyl-terminal hydrolase 1 (Homo sapiens) (O94782 whole entry, looked up): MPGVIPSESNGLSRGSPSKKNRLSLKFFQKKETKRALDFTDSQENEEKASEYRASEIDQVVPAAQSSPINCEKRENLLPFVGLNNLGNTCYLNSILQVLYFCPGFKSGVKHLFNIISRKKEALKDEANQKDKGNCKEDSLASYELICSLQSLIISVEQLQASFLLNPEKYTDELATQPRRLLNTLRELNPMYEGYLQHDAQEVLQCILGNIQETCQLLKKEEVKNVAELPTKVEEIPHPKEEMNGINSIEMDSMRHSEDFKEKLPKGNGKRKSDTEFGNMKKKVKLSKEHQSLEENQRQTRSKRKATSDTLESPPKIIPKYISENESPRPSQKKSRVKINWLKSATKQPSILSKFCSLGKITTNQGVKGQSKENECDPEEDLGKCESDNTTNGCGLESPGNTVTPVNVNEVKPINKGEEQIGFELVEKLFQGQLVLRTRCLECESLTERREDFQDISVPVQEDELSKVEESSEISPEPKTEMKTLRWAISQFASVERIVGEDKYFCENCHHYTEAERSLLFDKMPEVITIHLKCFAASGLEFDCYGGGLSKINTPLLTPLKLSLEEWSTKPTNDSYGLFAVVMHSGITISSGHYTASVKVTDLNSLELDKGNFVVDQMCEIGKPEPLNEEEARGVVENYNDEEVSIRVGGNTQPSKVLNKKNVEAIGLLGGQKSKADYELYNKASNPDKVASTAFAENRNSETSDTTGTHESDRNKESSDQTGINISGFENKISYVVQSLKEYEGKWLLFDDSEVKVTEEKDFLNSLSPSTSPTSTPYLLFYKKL
Test [6] concerns the target Luciferin 4-monooxygenase (Photinus pyralis) (UniProt P08659). The experiment in a line: Biochemical firefly luciferase enzyme assay for NPC (AID 624030).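 Note: purified P. pyralis luciferase at 10 nM with luciferin and ATP substrate; 0% = DMSO and -100% = full luciferase inhibition by PTC124 control; nearly all actives have a fitted effect of over 70% in size.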 The essentials:
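Counter-screen for direct inhibition of the luciferase enzyme by approved-drug library compounds, run at 10 nM enzyme in 50 mM Tris acetate (final). Luminescence was read within 5 min of enzyme-buffer addition and normalized to PTC124 versus DMSO (0%).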

In test [7] the target is ATP-dependent 6-phosphofructokinase (Trypanosoma brucei brucei) (UniProt O15648). Description: qHTS Assay to Find Inhibitors of T. brucei phosphofructokinase: hit validation (AID 492961).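 Note: luminescence reports ADP formed as PFK phosphorylates fructose-6-phosphate with ATP; % is set by controls: 0 for no effect and ±100 for the full control effect.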 The essentials: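 PFK 1.25 nM, F6P 0.5 mM, ATP 0.1 mM, MgCl2 5 mM, 0.1 M TEA pH 8.0, Tween20 0.01%, BSA 0.1%; 45 min RT. ADP-Glo two-step detection, luminescence. qHTS titration; curve fitting with curve-class categorization.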
Chain of ATP-dependent 6-phosphofructokinase (Trypanosoma brucei brucei) (O15648 whole entry, looked up): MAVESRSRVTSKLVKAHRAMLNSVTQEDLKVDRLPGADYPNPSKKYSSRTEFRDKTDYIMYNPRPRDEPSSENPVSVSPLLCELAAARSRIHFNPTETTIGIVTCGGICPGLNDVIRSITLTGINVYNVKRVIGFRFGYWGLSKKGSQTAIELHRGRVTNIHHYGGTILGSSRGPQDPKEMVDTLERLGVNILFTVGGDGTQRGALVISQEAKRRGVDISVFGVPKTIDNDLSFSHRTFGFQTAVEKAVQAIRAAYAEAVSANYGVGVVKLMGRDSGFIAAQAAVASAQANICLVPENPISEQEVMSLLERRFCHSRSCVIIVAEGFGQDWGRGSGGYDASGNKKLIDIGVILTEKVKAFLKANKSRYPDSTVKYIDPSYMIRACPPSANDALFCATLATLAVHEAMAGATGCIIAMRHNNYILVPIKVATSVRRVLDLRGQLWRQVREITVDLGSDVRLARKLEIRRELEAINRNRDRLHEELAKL
Background: Quantitative high-throughput screening tests each substance at several concentrations.

In the next test the test system is CP305. The experiment in a line: qHTS profiling for inhibitors of Plasmodium falciparum proliferation (AID 504749).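 For activity, negative = inhibition: 0% = DMSO vehicle and full inhibition = artemisinin control.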 Note: nearly all actives have a fitted effect of over 60% in size. Note: potency is the fitted concentration of half-maximal effect. The conditions noted are these: P. falciparum in erythrocytes, SYBR Green DNA, 72 h; series mostly up to 12.8 µM. In outline: (§1)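 P. falciparum-infected erythrocytes (0.3% parasitemia, 2.5% hematocrit final) were exposed to compounds for 72 h at 37 C in 5% CO2, then lysed with SYBR Green buffer overnight at room temperature; parasite DNA fluorescence was normalized to artemisinin and DMSO controls.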

Another test has as its system N140. Described as above. The conditions noted are these: P. falciparum in erythrocytes, SYBR Green DNA, 72 h; series mostly up to 12.8 µM. In outline: as §1
A further test has as its system PC49. The description is as above. The conditions noted are these: P. falciparum in erythrocytes, SYBR Green DNA, 72 h; series mostly up to 12.8 µM. The essentials: as §1
Assay in test [8]: as above
The conditions noted are these: P. falciparum in erythrocytes, SYBR Green DNA, 72 h; for activity, negative = inhibition: at 12.8 µM (top of the series). In outline:
as §1

In a further test the test system is AS120. Described as above. The conditions noted are these: P. falciparum in erythrocytes, SYBR Green DNA, 72 h; series mostly up to 12.8 µM. In outline: as §1
Another test deals with C2A. Described as above. The conditions noted are these: P. falciparum in erythrocytes, SYBR Green DNA, 72 h; series mostly up to 12.8 µM. In outline:
as §1

In a further test the test system is CP191. The test is described as above. The conditions noted are these: P. falciparum in erythrocytes, SYBR Green DNA, 72 h; series mostly up to 12.8 µM. In outline: as §1
The subject of another test is CP217. The description is as above. The conditions noted are these: P. falciparum in erythrocytes, SYBR Green DNA, 72 h; series mostly up to 12.8 µM. In outline: as §1
For another test, the system named is ECU. The description is as above. The conditions noted are these: P. falciparum in erythrocytes, SYBR Green DNA, 72 h; series mostly up to 12.8 µM. The essentials:
as §1

For the next test, the system named is FAB9. Described as above. The conditions noted are these: P. falciparum in erythrocytes, SYBR Green DNA, 72 h; series mostly up to 12.8 µM. In outline: as §1
A further test relates to PC15. Described as above. The conditions noted are these: P. falciparum in erythrocytes, SYBR Green DNA, 72 h; series mostly up to 12.8 µM. In outline:
as §1

Another test relates to TAB165. The description is as above. The conditions noted are these: P. falciparum in erythrocytes, SYBR Green DNA, 72 h; series mostly up to 12.8 µM. In outline:
as §1

The next test relates to CP329. Described as above. The conditions noted are these: P. falciparum in erythrocytes, SYBR Green DNA, 72 h; series mostly up to 12.8 µM. The essentials: as §1
The mark [9] stands for this setting: measured here: cell count channel max response.
The mark [10] stands for this setting: measured here: lipid channel max response.

“And” between values parts separate entries of the source, which are not always exact repeats. Equal values may be shown once. Records with an inconclusive call do not appear. The source made the active and inactive calls. Unless noted, calls come from the whole dose curve; as a rule, active = well fitted curve in the direction sought with a large enough effect; inconclusive = small, poorly fitted or top-dose-only effect, or another doubt; inactive = no such curve, though single readings can be large; an effect the other way counts as inactive or inconclusive.

Chain of Glucocorticoid receptor (Homo sapiens) (P04150 whole entry, looked up, the tested form may be a part): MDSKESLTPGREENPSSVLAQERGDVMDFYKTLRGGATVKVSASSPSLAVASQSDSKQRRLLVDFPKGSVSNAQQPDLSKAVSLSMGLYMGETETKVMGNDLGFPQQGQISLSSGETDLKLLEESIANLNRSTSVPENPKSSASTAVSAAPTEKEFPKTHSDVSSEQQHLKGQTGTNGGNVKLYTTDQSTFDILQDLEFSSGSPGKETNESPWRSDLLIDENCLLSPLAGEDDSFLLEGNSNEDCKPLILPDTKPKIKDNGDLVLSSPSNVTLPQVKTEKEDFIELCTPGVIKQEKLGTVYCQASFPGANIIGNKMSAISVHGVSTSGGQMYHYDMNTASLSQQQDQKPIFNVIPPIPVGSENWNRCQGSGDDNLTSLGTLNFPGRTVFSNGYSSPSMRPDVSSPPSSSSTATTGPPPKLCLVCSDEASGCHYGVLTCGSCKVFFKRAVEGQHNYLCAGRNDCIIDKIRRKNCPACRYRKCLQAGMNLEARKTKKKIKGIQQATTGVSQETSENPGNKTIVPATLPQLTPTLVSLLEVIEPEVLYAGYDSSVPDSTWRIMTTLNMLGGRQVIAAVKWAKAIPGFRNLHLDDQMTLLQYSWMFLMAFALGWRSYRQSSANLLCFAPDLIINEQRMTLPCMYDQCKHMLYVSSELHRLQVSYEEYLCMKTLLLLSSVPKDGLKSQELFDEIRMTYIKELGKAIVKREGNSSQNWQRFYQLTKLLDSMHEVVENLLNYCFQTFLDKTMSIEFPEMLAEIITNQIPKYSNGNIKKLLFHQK
Chain of 3',5'-cyclic-AMP phosphodiesterase 4B (Homo sapiens) (Q07343 whole entry, looked up): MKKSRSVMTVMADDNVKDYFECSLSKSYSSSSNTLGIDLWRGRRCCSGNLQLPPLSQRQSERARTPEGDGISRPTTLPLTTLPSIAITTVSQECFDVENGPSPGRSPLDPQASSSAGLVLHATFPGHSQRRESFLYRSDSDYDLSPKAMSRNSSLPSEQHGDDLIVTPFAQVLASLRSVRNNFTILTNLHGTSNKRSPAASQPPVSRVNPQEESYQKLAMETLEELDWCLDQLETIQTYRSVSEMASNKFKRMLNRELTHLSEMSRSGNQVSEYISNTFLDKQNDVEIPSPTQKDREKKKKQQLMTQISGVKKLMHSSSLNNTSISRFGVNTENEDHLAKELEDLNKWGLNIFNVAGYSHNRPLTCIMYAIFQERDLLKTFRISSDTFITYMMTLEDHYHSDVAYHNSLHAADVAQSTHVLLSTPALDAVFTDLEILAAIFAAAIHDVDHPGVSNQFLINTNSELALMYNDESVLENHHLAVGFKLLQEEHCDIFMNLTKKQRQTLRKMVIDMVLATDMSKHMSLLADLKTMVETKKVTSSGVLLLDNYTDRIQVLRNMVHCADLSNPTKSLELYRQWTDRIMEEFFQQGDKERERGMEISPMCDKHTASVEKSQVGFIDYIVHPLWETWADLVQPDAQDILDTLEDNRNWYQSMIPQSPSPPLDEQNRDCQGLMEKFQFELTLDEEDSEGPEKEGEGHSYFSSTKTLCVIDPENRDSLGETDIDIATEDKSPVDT
Chain of Luciferin 4-monooxygenase (Photinus pyralis) (P08659 whole entry, looked up): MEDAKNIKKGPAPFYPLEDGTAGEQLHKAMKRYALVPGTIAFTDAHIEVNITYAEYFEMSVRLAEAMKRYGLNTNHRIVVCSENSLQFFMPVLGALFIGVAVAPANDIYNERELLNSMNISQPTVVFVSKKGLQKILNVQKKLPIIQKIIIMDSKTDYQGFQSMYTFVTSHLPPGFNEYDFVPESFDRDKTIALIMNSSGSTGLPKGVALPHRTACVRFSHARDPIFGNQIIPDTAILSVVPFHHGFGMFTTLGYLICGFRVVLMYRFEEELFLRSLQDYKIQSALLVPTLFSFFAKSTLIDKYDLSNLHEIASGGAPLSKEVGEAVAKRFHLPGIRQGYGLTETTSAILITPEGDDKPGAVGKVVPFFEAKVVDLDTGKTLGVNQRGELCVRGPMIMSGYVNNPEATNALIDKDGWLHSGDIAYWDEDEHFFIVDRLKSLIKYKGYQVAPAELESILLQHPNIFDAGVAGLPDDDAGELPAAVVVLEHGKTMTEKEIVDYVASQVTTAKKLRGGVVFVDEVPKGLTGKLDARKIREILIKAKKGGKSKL

For the compound `Cc1nccn1C[C@@H]1CCc2c(c3ccccc3n2C)C1=O`, the Potency in test [1] was > 20.6 µM (inactive). Besides, the Potency result in test [2], in test [5] and in test [6] was “inactive” throughout. The result in test [3] was inactive. For the same compound, the activity change, negative = inhibition in test [4] was -8.25% (inactive). Besides, the max response in test [4] (setting [9]) was -10%; in test [4] (setting [10]) it was -16.3%.

In the case of `O=C(O)[C@@H]1[C@@H]2C[C@H]3c4[nH]c5ccccc5c4CCN3C[C@@H]2CC[C@@H]1O`, the Potency in [1] was > 20.6 µM (inactive) and > 46 µM (inactive); in test [5], 28.2 µM (active). Further, the Potency entry (in [2]; in test [6]; with CP305; with N140; in the test with PC49) was “inactive” each time. Further, the compound was classed as inactive in test [3] and in test [7]. Also, the activity change, negative = inhibition in test [4] was 0.95% (inactive). In addition, the results for the max response in test [4] (setting [9]) and in test [4] (setting [10]) were -6.3% and -6.11%, respectively.

Take `CCC(=O)O[C@@H]1[C@H](C)O[C@H](O[C@H]2[C@@H](N(C)C)[C@H](O)[C@@H](O[C@@H]3[C@@H](CC=O)C[C@@H](C)[C@@H](O)/C=C\C=C/C[C@@H](C)OC(=O)C[C@@H](OC(=O)CC)[C@H]3OC)O[C@H]2C)C[C@]1(C)O`: in test [1], the Potency is > 20.6 µM (inactive). For the same compound, the Potency result (in test [2]; in [6]; in the test with AS120; with C2A; in the test on CP191; in the test with CP217) was “inactive” each time. Besides, the Potency result in the test on ECU, in the test with FAB9, in the test with PC15, with PC49 and in the test with TAB165 was “inactive” each time. Also, the compound was classed as inactive in test [3]. For the same compound, the activity change, negative = inhibition in test [4] was -0.346% (inactive). For the same compound, the max response was -5.96% in test [4] (setting [9]) and -6.47% in test [4] (setting [10]). Further, the activity, negative = inhibition in test [8] (parasite line A) was -18.8% (inactive); in [8] (parasite line B) it was -28.9% (inactive).

In the case of `CCOC(=O)Oc1c(OC)cc(C(=O)O[C@H]2C[C@H]3CN4CCc5c([nH]c6cc(OC)ccc56)[C@@H]4C[C@H]3[C@@H](C(=O)OC)[C@@H]2OC)cc1OC`, the Potency in test [1] is > 20.6 µM (inactive); in test [8] (parasite line A), 4.47 µM (active); with AS120 it was 3.55 µM (active); in the test on N140 it was 3.55 µM (active); with TAB165, 3.55 µM (active). Besides, the Potency result in test [2], in test [5] and in test [6] was “inactive” throughout. Further, the result in test [3] and in test [7] was inactive. Also, the activity change, negative = inhibition in [4] is -4.31% (inactive). Also, the max response in [4] (setting [9]) was -12.6%; in test [4] (setting [10]), -12.3%.

For the compound `NCC[C@H](O)C(=O)N[C@H]1C[C@@H](N)[C@@H](O[C@H]2O[C@@H](CN)[C@@H](O)[C@@H](O)[C@@H]2O)[C@@H](O)[C@@H]1O[C@H]1O[C@@H](CO)[C@@H](O)[C@@H](N)[C@@H]1O`, the Potency in test [1] is > 20.6 µM (inactive). Besides, in test [2], the Potency result was “inactive”. For the same compound, the compound was called inactive in [3]. In addition, the activity change, negative = inhibition in test [4] is -0.738% (inactive). The max response in test [4] (setting [9]) was found to be 11.5%; in test [4] (setting [10]), 11.3%.

As for `CCN(CC)[C@@H](C)CN1c2ccccc2Sc2ccccc21`, the Potency in [1] is > 20.6 µM (inactive). Besides, the Potency entry (in test [2]; in test [5]; in test [6]; with C2A; with CP305; in the test on CP329) was “inactive” in each case. Besides, the Potency result in the test on FAB9, in the test on PC15 and in the test with PC49 was “inactive” each time. The compound was classed as inactive in test [3] and in test [7]. The activity change, negative = inhibition in test [4] was 0.633% (inactive). Moreover, the max response in test [4] (setting [9]) was -2.62%; in [4] (setting [10]), -2.65%. Further, the activity, negative = inhibition in [8] (parasite line B) is -12.9% (inactive).

For `CC[C@@H]1OC(=O)[C@H](C)[C@H](O[C@@H]2C[C@](C)(OC)[C@H](O)[C@H](C)O2)[C@H](C)[C@H](O[C@@H]2O[C@@H](C)C[C@@H](N(C)C)[C@@H]2O)[C@](C)(O)C[C@H](C)[C@@H]2N[C@H](COCCOC)O[C@H]([C@@H]2C)[C@]1(C)O`, the Potency entry in test [2] and in test [5] was “inactive” in each case. The compound was classed as inactive in test [3]. Further, the activity change, negative = inhibition in test [4] was -3.92% (inactive). Besides, the max response in test [4] (setting [9]) was -8.33%; in test [4] (setting [10]), -9.89%.
